This is one part of a sample in which hits are shown more often than they occur.
Imprint erasure = genomic imprint erasure induction | AID 1948 | 110,000 compounds, 0.02% hits | mouse ES Peg3-LacZ reporter, beta-gal luminescence, 40 h | Potency, µM (doses to about 60.7 µM), for the others: at the highest dose activity change, positive = activation, hits mostly activators; also: potency is read from the fitted curve at half-maximal effect
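Imprint erasure is scored as LacZ activity from the silenced maternal Peg3 allele in feeder-free female ES cells cultured 40 h with LIF. Luminescence is normalized to in-plate negative controls and fitted to the Hill equation.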
HBB splice mod = modulators of hemoglobin beta chain splicing; HBB splicing reporter cell assay, activation; EGFP reporter with mutant IVS2-654 intron; response scale: normalised to 500 nM splice-correcting PNA; Potency, µM (doses to about 46.1 µM), inactives show at the highest dose activation, most hits filed as activators; 65,000 compounds, 0.06% hits; AID 925; also: potency is read from the fitted curve at half-maximal effect; 0% is about no effect
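Compounds were applied for 2 days to HeLa EGFP-654 cells, 500/well in Optimem with 2% FCS. The reporter's EGFP is disrupted by mis-splicing of beta-globin intron IVS2-654. Readout: summed well GFP fluorescence from 488 nm laser scanning; reference was 500 nM antisense […] 654 PNA.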
Ub-GFP proteasome = inhibits proteasome, raising ubiquitin-GFP reporter fluorescence | Ubiquitin-GFP reporter cells, proteasome inhibition, GFP fluorescence; response scale: untreated = 0%, 10 µM MG-132 = 100% | Potency, µM (titrated, usually from 45.9 µM), inactives show at the top dose activation (GFP accumulation), usual class: activators | 67,000 tested, under 10 active; active = well fitted activation curve with a large enough effect, not every such curve was filed as active; inconclusive = small, poorly fitted or top-dose-only effect, or another doubt; inactive = no such curve, though single readings can be large or run the other way; also: potency is read from the fitted curve at half-maximal effect
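U2OS cells stably expressing ubiquitin(G76V)-GFP, seeded overnight in 0.5% FBS medium, were exposed to compounds (qHTS, 46 uM to 2.9 nM) for 4 hr at 37 °C. GFP-positive cells were counted by laser cytometry (488 ex/515 em), normalized between basal and 10 uM MG-132.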
GFP derepression = epigenetic modulators derepressing GFP locus in mouse cells; mouse C127i GFP locus derepression, cytometry, 30 h; Potency, µM (series often up to 46.1 µM), for inactives: at the highest dose GFP derepression (activation); 68,000 compounds, 0.09% hits; AID 597; also: % of control where 0% means no effect
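Murine C127i mammary cells carrying a silenced, stably integrated CMV-driven GFP reporter were treated with compound for 30 hours at 37 C. After PBS washes, GFP-positive cells were counted by laser-scanning microplate cytometry.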
ERK AVP block = vasopressin-driven ERK pathway inhibition; HEK293-V1b, vasopressin-stimulated pERK AlphaScreen; Potency, µM (doses to about 57.5 µM), for the others: top-dose activity, negative = inhibition, most hits filed as inhibitors; 72,000 compounds, 0.99% hits; also: potency is read from the fitted curve at half-maximal effect; % is scaled to controls: 0 for no effect and ±100 for the full control effect; nearly all actives have a fitted effect of over 55% in size
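Phosphorylated ERK1/2 detected via AlphaScreen bead proximity in lysates of V1b-expressing HEK293 cells given 25 nM vasopressin for 5 min after 30 min compound exposure (37 °C). AC50 from Hill equation; basal DMSO 0%, vasopressin 100%.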
Numbers without * were called inactive; ? = inconclusive; / = no result given; ! = not confirmed by another sample; [ ] = remark or other dose. Unless noted, calls follow the shape of the dose curve; as a rule, active = well fitted curve in the direction sought with a large enough effect; inconclusive = small, poorly fitted or top-dose-only effect, or another doubt; inactive = no such curve, though single readings can be large; an effect the other way counts as inactive or inconclusive.

SMILES	Imprint erasure	HBB splice mod	Ub-GFP proteasome	GFP derepression	ERK AVP block
CCn1c(N2CCN(C(=O)C34CC5CC(CC(C5)C3)C4)CC2)nc2ccccc21	-16%	0%[57.5 µM]	1%	0%	-22%
COc1ccccc1-c1ccc2ncnc(NCc3cccnc3)c2c1	1%	-3%	-6%	-1%[9.22 µM]	6%
CC(=O)N1CCN(c2ccc(Nc3nc(C)nc4c3oc3ccccc34)cc2)CC1	-17%	3%	0%	2%	10µM*
COc1ccc(C2CC(=O)c3cnc(NC(=O)c4cccc(OC)c4)nc3C2)cc1 (centres undefined)	-48%	2%[57.5 µM]	-1%	-3%	-13%
CCOC(=O)c1sc(C)c2c(=O)n(CC)nnc12	-12%	5%[57.5 µM]	1%	0%	-18%
COc1ccc(/C=C/C(=O)c2ccc(O)cc2O)cc1OC	6%	/	/	/	16µM*
CCC(=O)N1CCc2cc(Br)cc(S(=O)(=O)N3CCN(c4ccc(C(C)=O)cc4)CC3)c21	5%[10.9 µM]	/	/	/	/
COc1cc(-n2nc(C)c3c2OC(N)=C(C#N)C3c2ccccc2)c(Cl)c(Br)c1O (centres undefined)	-19%	-1%	8%	2%	32µM*
CCN(CC)c1ccc2c(c1)oc(=O)c1c(Cl)cc(=O)oc12	-30%	0%	3%	?	?
CCOc1ccccc1NC(=O)Cn1cnc2c(cnn2-c2ccc(C)c(C)c2)c1=O	-1%	-3%	9%	1%	?
COC(=O)c1[nH]c2ccc(C)cc2c1NC(=O)CN1CCN(Cc2ccccc2)CC1	-14%	7%[1.84 µM]	4%	0%	?
CCSC1=C(C#N)C(c2ccc(OC)c(OC)c2)CC(=O)N1 (centres undefined)	-4%	/	-6%	-2%	-27%
Cc1cccc(C)c1NC(=O)CSCCO	5%	-7%	-7%	-2%	4%
N#CCC(=O)N1CCn2c1nc1ccccc12	-9%	0%	-3%	2%	-7%
O=C(CN1CCN(c2nc(-c3ccc(Cl)cc3)cs2)CC1)NCc1ccco1	-12%	0%[57.5 µM]	-3%	-5%	32µM*
O=C(Oc1cccc2cccnc12)c1ccc(Br)o1	-27%	/	-2%	5µM*	-4%
Oc1ccc(Nc2nc(N3CCCC3)c3ccccc3n2)cc1	-26%	0%[57.5 µM]	3%	-1%	32µM*
O=C(COc1ccccc1O)Nc1ccc(Cl)cc1	-6%	-3%	-6%	-1%	2%
COc1ccc(CC(=O)Nc2cccc(-c3nnc(-c4ccc(C)cc4)o3)c2)cc1OC	-17%	-1%	-6%	6%	7.9µM*
COc1cc(C(=O)Nc2nc(-c3cccs3)cs2)cc(OC)c1OC	-6%	4%[0.369 µM]	/	-2%	3.2µM*
CCOc1ccc(-c2nc(C#N)c(N3CCOCC3)o2)cc1	-15%	-1%	-12%	-3%	?
COc1ccc(CC(=O)Nc2ccc(-c3nnc(-c4ccccc4)o3)cc2)cc1OC	-11%	3%	0%	8%	1%
COc1ccccc1N1CCN(S(=O)(=O)c2c(C)ccc3nsnc23)CC1	-15%	0%	4%	0%	?
COc1ccc(C2CC(=O)c3cnc(NC(=O)c4ccccc4OC)nc3C2)c(OC)c1 (centres undefined)	-12%	3%[0.369 µM]	/	0%	10µM*
O=c1c2ccccc2nc2n1CCS2	29%	-1%	-8%	-2%	1%
COC(=O)c1ccccc1NC(=O)c1ccc(F)cc1	-13%	/	-1%	0%	12%
CC(C)(C)/C(O)=C(/C#N)c1nc2ccccc2[nH]1	-31%	-3%	1%	0%	20µM*
O=C(Nc1ccc(CN2CCOCC2)cc1)c1ccc(-c2ccc(Br)cc2)o1	-15%	0%	1%	9%	32µM*
COc1ccc(CSc2nnnn2C)cc1F	-11%	0%	-12%	0%	-1%
